From PubChem BioAssay (NCI) come the findings set out here.

Among the test systems are NCI-H23 lung; NCI-H226 lung; NCI-H322M lung; HOP-62 NSCLC; NCI-H460 lung; NCI-H522 lung; A549/ATCC NSCLC; 786-0 renal; DU-145 prostate; K-562 leukemia; MALME-3M melanoma; MDA-MB-231 breast; RXF 393 renal; SF-268 CNS; SF-539 CNS; UACC-257 melanoma; M14 melanoma; HCT-15 colon; SF-295 CNS; COLO 205 colon.
Common to all, as to test: NCI-60 one-dose screen, 48 h (100 = growth as untreated, 0 = no growth, -100 = all killed)
Details in all cases: 10 µM unless noted

About 83,000 compounds went through this panel and 20% of them were active in at least one assay; those are over-represented in the sample as a whole.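 In brief: 96-well plates, 48 h treatment, single concentration, percent growth endpoint.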 Unmarked numbers belong to inactive results. Calls of active or inactive are those of the source. How the source made its calls: active means growth percent below 10; inactive means the rest.

With `C/C(=N/N=C(N)N)c1ccc(N)cc1`, the growth was 100% with NCI-H23 lung; 102% in the assay on NCI-H226 lung; 79.2% in the assay on NCI-H322M lung; 91.5% with HOP-62 NSCLC; 106% with NCI-H460 lung; 91.5% with NCI-H522 lung. In addition, the growth with A549/ATCC NSCLC is 103%; in the assay on 786-0 renal, 96%; in the assay on DU-145 prostate, 107%; in the assay on K-562 leukemia, 94.6%; with MALME-3M melanoma it was 115%; with MDA-MB-231 breast, 104%. For the same compound, the growth in the assay with RXF 393 renal was 98.5%; with SF-268 CNS, 114%; with SF-539 CNS it was 96.3%; in the assay with UACC-257 melanoma, 150%; in the assay on M14 melanoma, 95.9%; with HCT-15 colon, 115%.

As for `COc1ccc(-c2cc(C(=O)Nc3nc4cc(C)c(C)cc4s3)nc3cc(-c4ccccc4)nn23)cc1OC`, the growth is 96% with NCI-H23 lung; 113% in the assay on NCI-H226 lung; 119% in the assay with NCI-H322M lung; 100% with HOP-62 NSCLC; 112% in the assay with NCI-H460 lung; 89% in the assay on NCI-H522 lung. The growth in the assay with A549/ATCC NSCLC is 94.5%; with 786-0 renal, 112%; with DU-145 prostate it was 121%; with K-562 leukemia, 110%; in the assay on MALME-3M melanoma it was 101%; in the assay with MDA-MB-231 breast, 107%. Further, the growth was 112% in the assay with RXF 393 renal; 112% in the assay with SF-295 CNS; 98.7% in the assay with SF-539 CNS; 93% with UACC-257 melanoma; 103% with M14 melanoma; 111% with HCT-15 colon.

Regarding `O=Nc1ccc(O)c(=O)cc1`, the growth with NCI-H23 lung was 70.6%; in the assay with NCI-H226 lung, 38.4%; in the assay on NCI-H322M lung, 88.3%; with HOP-62 NSCLC, 88.1%; in the assay on NCI-H460 lung, 114%; in the assay on NCI-H522 lung, -74.1% (active). Further, the growth is 110% in the assay on A549/ATCC NSCLC; 15.9% in the assay on 786-0 renal; -21.6% (active) with COLO 205 colon; 9.11% (active) with K-562 leukemia; -4.09% (active) in the assay on MALME-3M melanoma; 41.6% in the assay on MDA-MB-231 breast. Besides, the growth in the assay with RXF 393 renal is -42.1% (active); with SF-295 CNS, 125%; in the assay with SF-539 CNS, 47.8%; with UACC-257 melanoma, 37.4%; with M14 melanoma it was 30.4%; in the assay on HCT-15 colon, 10.2%.

`Cc1c(C(N)=O)sc2nc(SCC(=O)Nc3ccc(Cl)cc3)n(-c3ccccc3)c(=O)c12`: the growth in the assay with NCI-H23 lung was 106%; in the assay on NCI-H226 lung it was 108%; in the assay on NCI-H322M lung, 105%; with HOP-62 NSCLC, 109%; in the assay with NCI-H460 lung, 106%; with NCI-H522 lung it was 89.2%. Further, the growth in the assay with A549/ATCC NSCLC is 116%; with 786-0 renal it was 104%; in the assay with DU-145 prostate, 120%; in the assay on K-562 leukemia, 84.2%; in the assay with MALME-3M melanoma, 159%; in the assay with MDA-MB-231 breast, 93.1%. Besides, the growth with RXF 393 renal is 95.8%; with SF-268 CNS, 101%; in the assay on SF-539 CNS, 110%; with UACC-257 melanoma, 104%; in the assay on M14 melanoma it was 104%; with HCT-15 colon, 121%.

On to `CCOC(=O)C1C(=O)OC2CCCCC21` (stereo not drawn), for which the growth in the assay with NCI-H23 lung is 101%; in the assay with NCI-H226 lung, 113%; with NCI-H322M lung, 113%; with HOP-62 NSCLC, 127%; with NCI-H460 lung it was 110%; in the assay with NCI-H522 lung, 108%. The growth in the assay on A549/ATCC NSCLC was 102%; with 786-0 renal, 100%; in the assay on COLO 205 colon, 120%; in the assay on K-562 leukemia, 102%; in the assay on MALME-3M melanoma, 120%; in the assay on MDA-MB-231 breast, 101%. The growth is 119% with RXF 393 renal; 111% in the assay on SF-268 CNS; 114% with SF-295 CNS; 105% with SF-539 CNS; 102% with UACC-257 melanoma; 98.3% with M14 melanoma. Besides, the growth in the assay on HCT-15 colon is 101%.

Take `COc1cc2c(c(OC)c1OC)-c1ccc(NN(C(=O)c3ccccc3)C(=O)c3ccccc3)c(=O)cc1[C@@H](NC(C)=O)CC2` (tested in a mixture with another compound): the growth in the assay on NCI-H23 lung was 26.9%; in the assay on NCI-H226 lung, 73.3%; in the assay with NCI-H322M lung it was 17.8%; in the assay on HOP-62 NSCLC, 46%; in the assay with NCI-H460 lung, 17.9%; in the assay on NCI-H522 lung, -8.35% (active). The growth in the assay on A549/ATCC NSCLC is 56.6%; with 786-0 renal, 31.4%; with DU-145 prostate, 3.42% (active); in the assay with MALME-3M melanoma it was 39.4%; in the assay on MDA-MB-231 breast, 51.2%; in the assay on RXF 393 renal it was 38.5%. Further, the growth was 48.9% with SF-268 CNS; -30.7% (active) in the assay with SF-295 CNS; 15.4% in the assay with SF-539 CNS; 58.4% in the assay on UACC-257 melanoma; 4.01% (active) in the assay with M14 melanoma.

Turning to `COc1cc(-c2cc(C(=O)Nc3nc4ccccc4s3)nc3cc(-c4ccccc4)nn23)cc(OC)c1OC`, the growth was 49.1% with NCI-H23 lung; 70.2% in the assay with NCI-H226 lung; 90.9% in the assay with NCI-H322M lung; 46.6% with HOP-62 NSCLC; 79.3% in the assay on NCI-H460 lung; 18.8% in the assay with NCI-H522 lung. Moreover, the growth with A549/ATCC NSCLC is 77.5%; in the assay with 786-0 renal, 81.6%; in the assay with DU-145 prostate it was 51.5%; in the assay with K-562 leukemia, 53.2%; in the assay with MALME-3M melanoma, 28.5%; with MDA-MB-231 breast it was 66.1%. Further, the growth in the assay on RXF 393 renal was 66.7%; with SF-295 CNS, 53%; in the assay with SF-539 CNS, 4.14% (active); in the assay on UACC-257 melanoma, 59.1%; in the assay with M14 melanoma it was 26.3%; with HCT-15 colon it was 85.3%.

In the case of `COc1cc2c(cc1OC)C1CCN3C(=O)CCC3N1CC2` (stereo not drawn), the growth in the assay with NCI-H23 lung is 99.3%; in the assay on NCI-H226 lung, 113%; in the assay with NCI-H322M lung, 124%; with HOP-62 NSCLC it was 121%; in the assay on NCI-H460 lung, 107%; with NCI-H522 lung it was 107%. Also, the growth in the assay with A549/ATCC NSCLC was 113%; with 786-0 renal, 103%; in the assay on DU-145 prostate, 111%; with MALME-3M melanoma, 117%; with MDA-MB-231 breast, 116%; with RXF 393 renal, 106%. Moreover, the growth with SF-268 CNS was 103%; in the assay on SF-295 CNS, 113%; with SF-539 CNS it was 118%; in the assay with UACC-257 melanoma, 108%; with M14 melanoma it was 116%; in the assay with HCT-15 colon it was 110%.

Turning to `O=C(Nc1ccc(Cl)cc1)Nc1ccc(Oc2nncc3ccccc23)cc1`, the growth in the assay on NCI-H23 lung was 0.498% (active); with NCI-H226 lung, -54.5% (active); with NCI-H322M lung, 60.9%; in the assay with HOP-62 NSCLC, 12.9%; in the assay with NCI-H460 lung, 21.5%; in the assay with NCI-H522 lung it was -46.3% (active). Further, the growth was 40% with A549/ATCC NSCLC; 11.9% with COLO 205 colon; 11.2% with DU-145 prostate; 5.58% (active) with K-562 leukemia; 0.777% (active) in the assay with MALME-3M melanoma; -25.2% (active) with MDA-MB-231 breast. The growth in the assay on RXF 393 renal is -91.2% (active); in the assay with SF-268 CNS, 12.6%; in the assay with SF-295 CNS, 40.7%; in the assay on SF-539 CNS, -76.5% (active); in the assay on UACC-257 melanoma it was 34.4%; in the assay with M14 melanoma, 7.3% (active). Besides, the growth in the assay with HCT-15 colon is 2.76% (active).
